In PubChem BioAssay AID1159580 (chemical genetic matrix, 2015):
Values joined by “and” are separate entries in the source; they are usually repeats but may differ in a detail not shown here. Equal entries are not always repeated. The whole screen tested about 5,500 compounds, of which about 2,000 (36%) were called active. Roughly 18% stayed inconclusive and do not appear here. No stated cut-off is given here; in the data, active means normalized growth mostly below about 0.91 (no sharp cut-off); inconclusive means no clear call, values can overlap the other calls; inactive means mostly above about 0.92. This is one part of the list.

Assay: chemical genetic growth profiling, strain panel (AID 1159580);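 further: tested at 20 µM; growth read once vehicle control cultures reached saturation at 30 °C; 1 = growth at the plate median or of vehicle wells; lower values mean less growth of the strain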
Conditions: S. cerevisiae deletion strains, growth OD

Measured: normalized growth

NS(=O)(=O)c1cc2c(cc1Cl)NC(C(Cl)Cl)NS2(=O)=O (configuration not stated)
inactive: locus YAL021C, strain ccr4, active compounds read low 0.977 | locus YAL026C, strain drs2, active compounds read low 0.968 | locus YAL030W, strain snc1, active compounds read low 0.978 | locus YBL061C, strain skt5, active compounds read low 0.985 | locus YBR009C, strain hhf1, active compounds read low 0.919 | locus YBR021W, strain FUR4, active compounds read low 1.01 | locus YBR023C, strain chs3, active compounds read low 0.978 | locus YBR171W, strain sec66, active compounds read low 0.972 | locus YBR229C, strain ROT2, active compounds read low 1.01 | locus YBR231C, strain swc5, active compounds read low 0.979 | locus YBR279W, strain paf1, active compounds read low 0.984 | locus YCL011C, strain gbp2, active compounds read low 0.96 | locus YCL016C, strain dcc1, active compounds read low 0.967 | locus YCL029C, strain bik1, active compounds read low 1.02 | locus YCL069W, strain vba3, active compounds read low 0.988 | locus YCR088W, strain abp1, active compounds read low 0.96 | locus YDL005C, strain med2, active compounds read low 0.974 | locus YDL035C, strain GPR1, active compounds read low 0.991 | locus YDL040C, strain nat1, active compounds read low 0.986 | locus YDL074C, strain BRE1, active compounds read low 1.01 | locus YDL101C, strain DUN1, active compounds read low 1 | locus YDL134C, strain PPH21, active compounds read low 1.02 | locus YDL185W, strain tfp1, active compounds read low 1.02 | locus YDL192W, strain arf1, active compounds read low 1.02 | locus YDR001C, strain nth1, active compounds read low 0.957 | locus YDR069C, strain doa4, active compounds read low 0.989 | locus YDR101C, strain arx1, active compounds read low 1.01 | locus YDR137W, strain rgp1, active compounds read low 0.97 | locus YDR150W, strain NUM1, active compounds read low 1.01 | locus YDR159W, strain sac3, active compounds read low 0.918 | locus YDR162C, strain NBP2, active compounds read low 1.01 | locus YDR195W, strain ref2 0.992 | locus YDR297W, strain sur2, active compounds read low 0.984 | locus YDR318W, strain mcm21, active compounds read low 1.02 | locus YDR334W, strain swr1, active compounds read low 0.979 | locus YDR335W, strain msn5, active compounds read low 0.963 | locus YDR388W, active compounds read low 1.02 | locus YDR392W, strain spt3, active compounds read low 0.917 | locus YDR502C, strain sam2, active compounds read low 1.01 | locus YEL003W, strain gim4, active compounds read low 0.976 | locus YEL037C, strain rad23, active compounds read low 0.98 | locus YEL061C, strain CIN8 (second series), active compounds read low 0.971 | locus YEL061C, strain CIN8, active compounds read low 1.01 | locus YER015W, strain faa2, active compounds read low 0.977 | locus YER016W, strain bim1, active compounds read low 0.926 | locus YER110C, active compounds read low 1.02 | locus YER111C, strain swi4, active compounds read low 0.982 | locus YER155C, strain BEM2 (second series), active compounds read low 1.03 | locus YER155C, strain BEM2, active compounds read low 1.01 | locus YER167W, strain BCK2, active compounds read low 1.01 | locus YFR010W, strain ubp6, active compounds read low 0.984 | locus YGL078C, strain dbp3, active compounds read low 1.01 | locus YGL086W, strain mad1, active compounds read low 1.01 | locus YGL167C, strain pmr1, active compounds read low 0.963 | locus YGL173C, strain kem1, active compounds read low 0.998 | locus YGL227W, strain vid30, active compounds read low 0.98 | locus YGL240W, strain doc1, active compounds read low 0.99 | locus YGL248W, strain PDE1, active compounds read low 0.997 | locus YGL253W, strain hxk2, active compounds read low 0.976 | locus YGR135W, strain pre9, active compounds read low 1.01 | locus YGR252W, strain gcn5, active compounds read low 0.991 | locus YHR013C, strain ard1, active compounds read low 0.914 | locus YHR027C, strain rpn1, active compounds read low 0.975 | locus YHR030C, strain SLT2, active compounds read low 1.01 and 0.993 | locus YHR079C, strain IRE1 (second series), active compounds read low 1.01 | locus YHR079C, strain IRE1, active compounds read low 0.989 | locus YHR094C, strain hxt1, active compounds read low 1.01 | locus YHR129C, strain ARP1, active compounds read low 0.993 | locus YHR142W, strain chs7, active compounds read low 0.981 | locus YHR200W, strain rpn10, active compounds read low 1.01 | locus YIL066C, strain RNR3, active compounds read low 1.02 | locus YIL073C, strain SPO22, active compounds read low 1.06 | locus YIL125W, strain kgd1, active compounds read low 1.01 | locus YIR030C, strain dcg1, active compounds read low 1.02 | locus YJL092W, strain hpr5, active compounds read low 0.987 | locus YJL095W, strain BCK1 (second series), active compounds read low 0.973 | locus YJL095W, strain BCK1, active compounds read low 0.991 and 0.983 | locus YJL115W, strain asf1, active compounds read low 0.963 | locus YJL129C, strain trk1, active compounds read low 0.968 | locus YJL134W, strain LCB3, active compounds read low 1.01 | locus YJL154C, strain vps35, active compounds read low 0.978 | locus YJL164C, strain tpk1, active compounds read low 0.94 | locus YJL166W, strain qcr8, active compounds read low 0.993 | locus YJL168C, strain set2, active compounds read low 1.01 | locus YJL187C, strain SWE1 (second series), active compounds read low 1.01 | locus YJR043C, strain POL32, active compounds read low 1 | locus YJR066W, strain TOR1, active compounds read low 0.931
